Data taken from PubChem BioAssay AID624464 (National Center for Advancing Translational Sciences (NCATS), 2012).
Among all 360,000 compounds or so, about 810 (0.23%) were called active. No stated cut-off is given here; in the data, active means potentiation above about 50%; inconclusive means mostly about 30% to 49%; inactive means weaker than that. Only a selection was taken, and actives are over-represented in it overall.

These molecules were tested against D(2) dopamine receptor (Homo sapiens) (UniProt P14416) (assay: Beta-Arrestin HTS for Positive Allosteric Modulators of the Human D2 Dopamine Receptor: Potentiators). Conditions: DiscoveRx D2 beta-arrestin cells, luminescence, 90 min; stronger effect = higher value; 100% = 57 uM dopamine signal.
Source text: There is great interest in identifying small molecule ligands for G-protein coupled receptors (GPCRs) as nearly 50% of all FDA-approved drugs target these important receptor proteins. […] Amongst the dopamine receptors (DARs), the D2 is arguably one of the most validated drug targets in neurology and psychiatry. For instance, all receptor-based antiparkinsonian drugs primarily work via stimulating the D2 DAR, whereas all FDA-approved antipsychotic agents are antagonists of this receptor. The D2 DAR is also therapeutically targeted in other disorders such as restless legs syndrome, tardive dyskinesia, Tourette's syndrome, and hyperprolactinemia.
To this end, a miniaturized qHTS screen was developed to be screened against the Molecular Libraries Small Molecule Repository (MLSMR). This assay seeks to identify potentiators against the D2 DAR.
NIH Molecular Libraries Probe Production Network [MLPCN]
NIH Chemical Genomics Center [NCGC]
PI Name: David Sibley, National Institutes of Neurological Disorders and Stroke
DiscoveRx D2 cells were thawed from frozen stock and seeded at 2,100 cells/ 3 uL/well media (DiscoveRx Plating Reagent 2) with MultiDrop Combi dispenser (Thermo Scientific, Logan, UT) onto white tissue culture treated 1536-well Aurora plates (Brooks Automation, Chelmsford, MA) and allowed to attach overnight at 37 deg C, 5% CO2. Next, 23 nL/well of compound solutions in DMSO were added with a pintool transfer (Kalypsis, San Diego, CA). As the positive control, 1 uL/well dopamine (EC100, 57 uM final concentration) diluted in buffer (HBSS + 10 mM HEPES + SMB + 0.1 %Tween-20) was dispensed to 1 column of each plate. EC20 (Dopamine at 50 nM final concentration) was dispensed to the rest of the plate except columns 1 &2 which were used as negative control (EC=0, buffer only), 1 uL/well as well. The cells were stimulated by compounds and dopamine for 90 minutes at 37 deg C, 5% CO2, after which 1.5 uL/well of DiscoveRx detection reagent was added with BioRAPTR FRD dispenser. The detection reagent was prepared by mixing of Galacton Star Substrate, Emerald II solution and PathHunter buffer (supplied by the assay kit) together at 1:5:19 proportion accordingly just prior to dispensing. The plates were incubated at ambient temperature for 1 hour and then the luminescent signal was read on ViewLux plate reader (PerkinElmer, Waltham, MA).

D(2) dopamine receptor (Homo sapiens), sequence (P14416 whole entry, looked up): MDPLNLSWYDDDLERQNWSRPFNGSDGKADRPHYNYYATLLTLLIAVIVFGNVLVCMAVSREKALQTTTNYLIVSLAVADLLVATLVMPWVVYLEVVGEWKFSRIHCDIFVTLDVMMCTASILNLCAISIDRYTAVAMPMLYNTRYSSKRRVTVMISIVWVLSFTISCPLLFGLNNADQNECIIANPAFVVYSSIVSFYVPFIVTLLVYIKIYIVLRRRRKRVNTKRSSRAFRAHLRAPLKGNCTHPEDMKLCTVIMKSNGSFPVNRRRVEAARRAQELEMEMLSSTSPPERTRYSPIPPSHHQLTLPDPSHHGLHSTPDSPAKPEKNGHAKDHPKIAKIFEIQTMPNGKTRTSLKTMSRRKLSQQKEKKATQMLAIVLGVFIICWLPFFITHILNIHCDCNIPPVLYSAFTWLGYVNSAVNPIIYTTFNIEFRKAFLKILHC

Structure (SMILES)	potentiation
CCOC(=O)c1cc(-c2sc(NC(=O)c3ccccc3)nc2C)n(-c2ccc(Br)cc2)n1	2.35% (inactive)
CN(C)S(=O)(=O)c1ccc(N2CCCC2)c(C(=O)NCc2ccccc2)c1	-8.01% (inactive)
COC(=O)[C@H]1C[C@H](OC(=O)NCc2ccccc2)[C@@]2(O)CN(S(=O)(=O)c3ccc(C)cc3)CC2[C@H]1C(=O)OC (stereo not given in full)	-0.0644% (inactive)
O=C(Nc1cc(F)ccc1F)c1ccc2c(=O)n3c(nc2c1)CCC3	-9.48% (inactive)
CC(C)c1ccc(NC(=O)COC(=O)c2ccc(CN3CCCC3=O)cc2)cc1	0.762% (inactive)
O=C(C/C(=N\NC(=O)c1ccccc1Br)C(F)(F)F)c1cccs1	-15% (inactive)
O=C(Nc1ccccc1F)c1ccccc1-c1ccc(C(F)(F)F)cc1	-15.1% (inactive)
COc1ccc(N2CC(C(=O)NCCS(=O)(=O)N3CCN(c4ccccc4)CC3)CC2=O)cc1 (stereo not given)	-8.09% (inactive)
Cc1ccc(NC(=O)COC(=O)CN2CCCCCC2=O)c(C)c1	-1.65% (inactive)
CSc1ncnc2c1ncn2CCCNCc1cccs1	0.128% (inactive)
COc1ccc(S(=O)(=O)NC2(C(F)(F)F)N=C3SCCN3C2=O)cc1 (stereo not given)	-9.42% (inactive)
COC(=O)C(NC(=O)c1ccc(OC)cc1)(Nc1ncc(S(=O)(=O)c2ccc([N+](=O)[O-])cc2)s1)C(F)(F)F (stereo not given)	65.4% (active)
COCCNC(=O)C1CCN(C(=O)C2CC(=O)N(c3ccc(C)cc3)C2)CC1 (stereo not given)	-6.43% (inactive)
CCOc1ccc(CCNC(=O)COC(=O)c2ccc(C)c(S(=O)(=O)N3CCOCC3)c2)cc1OCC	1.76% (inactive)
CCCc1cc(=O)[nH]c2nnc(SCC(=O)Nc3nnc(SCC)s3)n12	-13.8% (inactive)
CC(C)c1ccc(Nc2ncccc2C#N)cc1	-6.55% (inactive)
Cc1ccc(S(=O)(=O)N2CCC3(CC2)OCCO3)c(C)c1	-6.31% (inactive)
COc1ccccc1CNC(=O)c1cc(-c2cc(Cl)ccc2C)n[nH]1	-2.11% (inactive)
CC12CN3CCN(CC(C3)/C1=N\NC(=O)c1ccccc1N)C2	-0.591% (inactive)
COc1cccc(CNC(=O)Cn2c(=O)oc3cc(S(=O)(=O)N4CCCCC4)ccc32)c1	-3.62% (inactive)
CCN(CC)CCCC(C)n1c2nc(=O)[nH]c(=O)c-2nc2cc(Cl)ccc21 (stereo not given)	80.2% (active)
COc1ccc(N(CC(=O)NC2CCCCC2)C(=O)CNC(=O)c2ccco2)c(OC)c1	-8.59% (inactive)
CCOc1ccc(CCNC(=O)CCc2nnc3ccc(N4CCCC4)nn23)cc1OCC	2.77% (inactive)

Structure (SMILES)	potentiation
N/C(=N\OC(=O)Cc1ccccc1[N+](=O)[O-])c1ccc(Br)cc1	18.7% (inactive)
Cc1ccc(S(=O)(=O)N2CCN(C(=O)c3cc(S(=O)(=O)N4CCOCC4)ccc3F)CC2)cc1	0.45% (inactive)
O=C(O)c1ccc(NN=CC2=C(N3CCOCC3)/C(=C/c3ccccc3)CC2)cc1	77.1% (active)
Cc1ccc(S(=O)(=O)N(CCCN(C)C)Cc2ccc3c(c2)OCO3)cc1	-10.1% (inactive)
COC(=O)[C@]1(C)N[C@H](c2ccc(-c3ccc(Cl)c(Cl)c3)cc2)[C@@H]2C(=O)N(C)C(=O)[C@@H]21	-3.41% (inactive)
O=c1[nH]c(=S)[nH]c(O)c1/C=C1\C=Nc2ccccc21	-32.7% (inactive)
CCN(CC)P(=O)(Nc1ccc(SC(F)F)cc1)c1ccc(N(C)C)cc1NC(=O)c1ccco1 (stereo not given)	-7.82% (inactive)
COCCn1c(=O)[nH]c(=O)c2cc(C(=O)c3cc(OC)ccc3O)cnc21	-0.0764% (inactive)
COCCCNC(=O)Cn1c(=O)n(Cc2ccccc2Cl)c(=O)c2cc(OC)c(OC)cc21	-14.1% (inactive)
CCN(c1cccc(C)c1)S(=O)(=O)c1ccc(-c2coc(C)n2)cc1	-22% (inactive)
CC(=O)N1CCN(c2ccc(NCc3ccc(C(C)C)cc3)cc2)CC1	62.8% (active)
O=C(COc1ccc(/C=N/NC(=O)c2ccc(O)cc2)cc1)Nc1ccc([N+](=O)[O-])cc1	-4.2% (inactive)
CCCc1nnc(SCC(=O)N2C(C)CCCC2C)n1CC (stereo not given)	-7.75% (inactive)
CC(C)Cc1ccc(S(=O)(=O)N2CCN(C(=O)c3ccco3)CC2)cc1	-6.64% (inactive)
O=C(c1cccnc1)N(c1cc2sc(=O)oc2c2ccccc12)S(=O)(=O)c1ccccc1	61.6% (active)
O=C(Nc1ccc2cn[nH]c2c1)c1ccc(S(=O)(=O)N2CCOCC2)cc1	-3.76% (inactive)
O=S(=O)(Cc1cc(Cl)nc(-c2cccnc2)n1)c1ccccc1	11.9% (inactive)
CCc1ccnc(NC(=O)Nc2ccc(OCc3ccccc3)cc2)c1	-1.75% (inactive)
CCCC(=O)N1CCC1(C)C(=O)NCc1ccc(C(C)C)cc1 (stereo not given)	-0.154% (inactive)
CCOC(=O)C1C(c2ccc(O)cc2)NC(=O)NC1(O)C(F)(F)F (stereo not given)	-0.717% (inactive)
COc1ccc(/C=C(\NC(=O)c2ccc(OCC(C)C)cc2)C(=O)OCc2ccco2)cc1	-7.94% (inactive)
CC1CCN(C(=S)c2cccc([N+](=O)[O-])c2)CC1	-3.98% (inactive)
O=C(CCNS(=O)(=O)c1ccccc1C(F)(F)F)Nc1ccncc1	0.0096% (inactive)

Structure (SMILES)	potentiation
CCOC(=O)CSc1nc2ccc(C)cc2n2cnnc12	0.488% (inactive)
Cc1occc(=O)c1OCc1c(Cl)cccc1Cl	-9.29% (inactive)
CC(C)NC(=O)C1(C)CCCCCN1C(=O)c1ccc(-c2ccccc2)cc1 (stereo not given)	-9.96% (inactive)
COc1cccc(N(CC(=O)NCc2ccccc2)C(=O)CCC(=O)Nc2nccs2)c1	-2.58% (inactive)
CNC(=O)/C(C#N)=C/c1c(F)cccc1Cl	21.1% (inactive)
O=C(Oc1ccccc1C(=S)N1CCCCC1)c1cc([N+](=O)[O-])cc([N+](=O)[O-])c1	58.7% (active)
COc1ccc(-c2nnc(SC(=O)N3c4ccccc4Sc4ccccc43)o2)cc1	72.5% (active)
COc1cccc2c1C(=O)c1c(O)c3c(c(O)c1C2=O)CC(O)(C(C)=NNC(=O)c1ccc(Cl)c(Cl)c1)CC3OC1CC(N)C(O)C(C)O1 (stereo not given)	-9.55% (inactive)
CC(C)(C)S(=O)N1Cc2cc(C(=O)NCCCN3CCOCC3)nc(-c3cccc(-c4cc5ccccc5o4)c3)c2[C@H]1CCO (stereo not given in full)	-2.56% (inactive)
CC(C)(C)S(=O)(=O)c1ccccc1-c1noc(-c2ccccc2)c1C(N)=O	-4.58% (inactive)
COC(=O)c1cc(S(=O)(=O)N2CCC(C(N)=O)CC2)oc1C	-5.83% (inactive)
CC(=O)NC1=NC(=O)CS1	-7.96% (inactive)
COC(=O)CNC(=O)c1ccccc1[N+](=O)[O-]	-2.49% (inactive)
CC(=O)Nc1ccc(S(=O)(=O)Oc2ccc(/C=N/N=C3/NC(=O)C(CC(=O)O)S3)cc2)cc1 (stereo not given)	1.2% (inactive)
COC(=O)CSc1ccc2nnc(CCNS(=O)(=O)c3ccc(C)cc3)n2n1	71.3% (active)
O=C(CC(CC(=O)c1ccccc1)c1ccco1)c1ccccc1	-4.42% (inactive)
CCN(CC)S(=O)(=O)c1ccc(-c2cn3ccc(C)cc3n2)cc1	56% (active)
COc1ccc(CN(C(=O)CSc2nnc(-c3ccc(OC)c(OC)c3)o2)c2ccc(F)cc2)cc1	-14.5% (inactive)
CC(NC(=O)CC1SC(N)=NC1=O)c1ccccc1 (stereo not given)	-0.5% (inactive)
N#C/C(=C\C1=C(N2CCOCC2)C(=C\c2ccccc2)/CC1)C(=O)Nc1ccccc1F	-1.9% (inactive)
O=C1NC(c2ccc(-c3ccccc3[N+](=O)[O-])o2)C(C(=O)c2ccc(Cl)cc2)C(O)(C(F)(F)F)N1 (stereo not given)	55.4% (active)
COc1ccc(CCNCc2c(-c3ccccc3)n(C)c3ccccc23)cc1	-20.4% (inactive)
O=C(Cc1ccc(S(=O)(=O)N2CCOCC2)s1)N1CCN(c2ccc(C(F)(F)F)cc2[N+](=O)[O-])CC1	-0.0198% (inactive)

Structure (SMILES)	potentiation
COc1ccc(CCn2ccc(O)c(Cc3ccc(Cl)cc3Cl)c2=O)cc1OC	-38.7% (inactive)
Cc1c2cn[nH]c(=O)c2c(C)n1Cc1ccc(F)cc1	-5.05% (inactive)
Cc1ccc(CN(N=Nc2nonc2N)c2nonc2N)c(C)c1	25.8% (inactive)
O=C(CCc1ccccc1)Nc1ccc(NC(=O)C2CCCCC2)nc1	-8.09% (inactive)
COc1cccc(NC(=O)C2(C)CCN2C(=O)CCC2CCCC2)c1 (stereo not given)	-1.05% (inactive)
Cc1ccc(NC(=O)CN(C)S(=O)(=O)c2cnc[nH]2)cc1C	-13% (inactive)
Cc1nn(C)c(C)c1S(=O)(=O)N1CCc2ccccc21	3.69% (inactive)
CC1=NN(c2ccc(Cl)c(C(=O)O)c2)C(=O)/C1=C/c1ccc(-c2ccccc2[N+](=O)[O-])o1	-7.86% (inactive)
O=C(COC(=O)c1cc(-c2cccs2)nn1-c1ccccc1)Nc1cc([N+](=O)[O-])ccc1Cl	-0.407% (inactive)
Cc1coc2c(O)cc3c(c12)OC1(N2CCCCC2)C(=O)NCCCC31 (stereo not given)	70.8% (active)
Cc1ccc(NC(=O)CS(=O)CC(=O)N(c2ccccc2)C(C)C(=O)NC2CCCC2)cc1 (stereo not given)	-14.4% (inactive)
COc1ccc(CN2C(CC(=O)Nc3cccnc3)c3ccc(C(F)(F)F)cc3S2(=O)=O)cc1 (stereo not given)	-5.81% (inactive)
C[C@@H](NC(=O)[C@@H]1Cc2ccccc2CN1)C(=O)NC1CCCC1	-3.01% (inactive)
O=C(CCSc1ccccc1)NCCSc1ccccn1	-0.984% (inactive)
O=C1Oc2ccccc2C(=O)/C1=C/c1ccccc1O	1.41% (inactive)
CC(=O)Nc1cc(-c2ccc(N3CCN(C)CC3)cc2)cn2c(-c3cccc(C(=O)N(C)C)c3)cnc12	-8.12% (inactive)
CC(C)(C)C(=O)OCc1nc(-c2ccc(O)c(O)c2)cs1	70.4% (active)
CC(OC(=O)c1ccccc1NCCO)C(=O)Nc1ccnn1C(C)C (stereo not given)	-3.07% (inactive)
Cc1cccnc1NC(=O)CSc1nnc(COc2ccc(C(C)C)cc2)n1C	-13.7% (inactive)
CCCCC(=O)N1CC2(C)CN(C(=O)CCCC)CC(C)(C1)C2=O	12.6% (inactive)
COCCCn1c(C(=O)NC2CCCCC2)cc2c(=O)n3cccc(C)c3nc21	-4.49% (inactive)
